Assay outcomes as filed in PubChem.
HT1080-NT tox – kills 2HG-producing HT-1080-NT fibrosarcoma cells; Potency, µM (top dose mostly 46.1 µM), for inactives: at the highest dose activity, negative = less viability, actives largely listed as cytotoxic; 360,000 tested, 1.6% active; HT-1080-NT fibrosarcoma viability, CellTiter-Glo ATP luminescence, 48 h;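 also: NT is the 2HG producing partner of a matched IDH1 knockdown line; 0% = DMSO-treated cells and -100% = media-only wells without cells; nearly all actives have a fitted effect of over 55% in size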
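HT-1080-NT fibrosarcoma cells (2HG-overproducing), 750 cells/well in RPMI with 5% FBS, dosed after 2 h and incubated 48 h at 37C. CellTiter-Glo luminescence normalized to DMSO and no-cell wells; concentration-response curves fitted and classed.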
TGFb SMAD3 inh – blocks TGF-b signaling | Potency, µM (top dose mostly 46.1 µM), inactives show at the highest dose activity, negative = inhibition, hits mostly inhibitors | 410,000 tested, 1.2% active | HepG2 CAGA-GFP TGF-b/SMAD3 reporter, GFP fluorescence, 18 h; TGF-beta stimulated, 500 pg/mL final; also: % is scaled to controls: 0 for no effect and ±100 for the full control effect; nearly all actives have a fitted effect of over 65% in size
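Inhibition of TGF-beta-driven CAGA-GFP reporter expression in HEPG2 cells is measured by cellular GFP fluorescence after 18 h stimulation with 500 pg/mL recombinant TGF-beta in 1% FBS medium at 37 degrees C.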
TDP1 cell CPT – DT40-hTDP1 cell growth loss with CPT. chicken DT40 Tdp1-/-;hTDP1 cells + 20 nM CPT, ATP luminescence, 48 h. Potency, µM (highest dose often 46.2 µM), inactives show at the highest dose activity change, negative = growth inhibition, hits mostly inhibitors. 420,000 tested, 12% active. AID 686979; also: % is scaled to controls: 0 for no effect and ±100 for the full control effect; nearly all actives have a fitted effect of over 55% in size
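Chicken DT40 Tdp1-/- cells stably complemented with human TDP1 were seeded at 400 cells/well in medium containing 20 nM camptothecin, exposed to pin-transferred compounds, and grown at 37 °C for at least 48 hr. Viability was read as ATP luminescence.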
HepG2 tox – counter-screen for TGF-b inhibitors: cytotoxicity in HepG2 cells; HepG2 CAGA-GFP viability, ATP luminescence, 18 h; Potency, µM (titrated, usually from 46.1 µM), for inactives: at the highest dose activity change, negative = cytotoxicity, most hits filed as cytotoxic; 410,000 tested, 0.76% active
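CellTiter-Glo luminescence gave cytotoxicity after 18 hours at 37 degrees C. The cells were HepG2 CAGA-GFP in 1% FBS DMEM, stimulated with 500 pg/mL TGF-beta after compound addition. %Activity was normalised to no-cell wells (complete cell-killing) and DMSO (no toxicity), and curves were fitted and classified.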
HT1080 IDH1KD tx – HT-1080 IDH1 knockdown cell toxicity (counter line) | AID 686971 | Potency, µM (series often up to 46.1 µM), inactives show at the highest dose activity, negative = toxicity, most hits filed as cytotoxic | 360,000 tested, 2% active | HT-1080 IDH1 knockdown viability, ATP luminescence, 48 h;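 also: 0% = DMSO wells and -100% = cell-free medium wells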
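Luminescent ATP read-out (CellTiter-Glo, 10 min at room temperature) after 48 h compound exposure at 37 °C gave viability of IDH1-knockdown HT-1080 cells. Activity was normalised to DMSO and cell-free wells, then fitted as concentration-response curves.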
TDP1 cell noCPT – qHTS for Inhibitors of human tyrosyl-DNA phosphodiesterase 1 (TDP1): qHTS in cells in absence of CPT. DT40 Tdp1-/- hTDP1 cells, no CPT, ATP luminescence, 48 h. Potency, µM (series often up to 46.2 µM), inactives show at the highest dose activity change, negative = growth inhibition, actives largely listed as inhibitors. 420,000 tested, 15% active; also: % is scaled to controls: 0 for no effect and ±100 for the full control effect; nearly all actives have a fitted effect of over 55% in size
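A cellular qHTS used chicken DT40 cells lacking endogenous Tdp1 but carrying stably transfected human TDP1. Compounds were applied without camptothecin, and cell growth kinetics were judged by ATP-dependent luminescence after ≥48 hr.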
The depositor's hits bear a star; [ ] = dose if it differs, or a comment. In the library only some 17% were active in any assay of this set; here they are far more common. Calls follow the shape of the dose curve; as a rule, active = well fitted curve in the direction sought with a large enough effect; inconclusive = small, poorly fitted or top-dose-only effect, or another doubt; inactive = no such curve, though single readings can be large; an effect the other way counts as inactive or inconclusive. Potency is read from the fitted curve at half-maximal effect.

`c1ccc(COc2ncnc3c2ncn3CCCN2CCN(Cc3cccc4ccccc34)CC2)cc1` gave HT1080-NT tox 16µM*, TGFb SMAD3 inh inconclusive, TDP1 cell CPT inconclusive, HepG2 tox -116%, HT1080 IDH1KD tx inconclusive and TDP1 cell noCPT 9.2µM*.
For COc1cc(OC)c2c(c1)C(=O)OC2OC (stereo not drawn) the results were HT1080-NT tox -3%, TGFb SMAD3 inh 8%, TDP1 cell CPT -23%, HepG2 tox 10%, HT1080 IDH1KD tx 12% and TDP1 cell noCPT 8%.
For CCOC(=O)c1cc(S(=O)(=O)Nc2cc(C)c(Cl)cc2OC)[nH]n1 the results were TGFb SMAD3 inh inconclusive, TDP1 cell CPT -29%, HepG2 tox -49% and TDP1 cell noCPT -20%.
Screening COc1ccccc1OCCC(=O)OCC(=O)Nc1cc(S(=O)(=O)N(C)C)ccc1Cl returned HT1080-NT tox -2%, TGFb SMAD3 inh -5%, TDP1 cell CPT inconclusive, HepG2 tox -7%, HT1080 IDH1KD tx 4% and TDP1 cell noCPT inconclusive.
COc1ccc(N(C(=O)c2snc(C(N)=O)c2N)C(C(=O)NC2CCCC2)c2ccco2)cc1 (stereo not drawn) was read as HT1080-NT tox -4%, TGFb SMAD3 inh 13%, TDP1 cell CPT 3%, HepG2 tox 0%, HT1080 IDH1KD tx -9% and TDP1 cell noCPT inconclusive.
Cc1ccc2nc(N/N=C/c3ccco3)cc(C)c2c1 was read as HT1080-NT tox -8%, TGFb SMAD3 inh inconclusive, TDP1 cell CPT 8.2µM*, HepG2 tox 11µM*, HT1080 IDH1KD tx -1% and TDP1 cell noCPT 10µM*.
For COc1ccccc1NC(=O)CSC(N)=O the results were HT1080-NT tox -2%, TGFb SMAD3 inh 12%, TDP1 cell CPT inconclusive, HepG2 tox -6%, HT1080 IDH1KD tx -4% and TDP1 cell noCPT 21µM*.
For N[C@H](CO)Cc1cnc[nH]1 the results were TDP1 cell CPT 7% and TDP1 cell noCPT -15%.
For O=C(CSc1nnc(C2CC2)n1Cc1ccco1)NCC(F)(F)F the results were HT1080-NT tox 21%, TGFb SMAD3 inh -19%, TDP1 cell CPT 19%, HepG2 tox 6%, HT1080 IDH1KD tx 18% and TDP1 cell noCPT 3%.
Screening Cc1cc(C)c2c(C)c(C(=O)NCc3ccncc3)oc2c1 returned HT1080-NT tox 0%, TGFb SMAD3 inh -19%, TDP1 cell CPT -30%, HepG2 tox -27%, HT1080 IDH1KD tx -2% and TDP1 cell noCPT -18%.
Screening Cc1ccc(NC(=O)CN(c2ccc(Cl)cc2)S(=O)(=O)c2cc([N+](=O)[O-])ccc2Cl)c(C)c1 returned HT1080-NT tox inconclusive, TGFb SMAD3 inh 2%, TDP1 cell CPT inconclusive, HepG2 tox -23%, HT1080 IDH1KD tx -23% and TDP1 cell noCPT 15µM*.
`N#C/C(=C\c1ccc(OCCN2CCOCC2)cc1)C(=O)Nc1ccc(S(N)(=O)=O)cc1` gave HT1080-NT tox 1%, TGFb SMAD3 inh -18%, TDP1 cell CPT -2%, HepG2 tox -7%, HT1080 IDH1KD tx 19% and TDP1 cell noCPT 6%.
For COc1ccc(Cn2ccnc2SCC(=O)Nc2ccccc2F)cc1 the results were HT1080-NT tox -1%, TGFb SMAD3 inh -3%, TDP1 cell CPT -16%, HepG2 tox -10%, HT1080 IDH1KD tx 0% and TDP1 cell noCPT -12%.
Screening O=C(COC(=O)C12CC3CC(CC(C3)C1)C2)Nc1nc2c(F)c(F)c(F)cc2s1 returned HT1080-NT tox inconclusive, TGFb SMAD3 inh inconclusive, TDP1 cell CPT inconclusive, HepG2 tox -28%, HT1080 IDH1KD tx inconclusive and TDP1 cell noCPT inconclusive.
For Cc1ccc(C2(C)NC(=O)N(CC(=O)Nc3ccc(Cl)c(S(=O)(=O)N4CCCCC4)c3)C2=O)cc1 (stereo not drawn) the results were HT1080-NT tox -9%, TGFb SMAD3 inh inconclusive, TDP1 cell CPT inconclusive, HepG2 tox -3%, HT1080 IDH1KD tx -8% and TDP1 cell noCPT 18µM*.
Cc1ccc(-c2cc(-c3ccccc3)nc(N/N=C/c3cccnc3)n2)cc1 was read as HT1080-NT tox inconclusive, TGFb SMAD3 inh inconclusive, TDP1 cell CPT 29µM*, HepG2 tox -12%, HT1080 IDH1KD tx inconclusive and TDP1 cell noCPT inconclusive.
C[N+](C)(CCOc1ccccc1)Cc1cccs1 was read as TDP1 cell CPT 6% and TDP1 cell noCPT -25%.
For O=C1CCN(CCc2ccccc2)CCN1[C@H](COc1ccccc1)c1ccccc1 the results were HT1080-NT tox -3%, TGFb SMAD3 inh 10µM*, TDP1 cell CPT 15µM*, HepG2 tox -27%, HT1080 IDH1KD tx -10% and TDP1 cell noCPT 14µM*.
Cc1cc(S(=O)(=O)C(CNC(=O)COc2ccc(Cl)cc2)c2cccs2)ccc1F (stereo not drawn) was read as TGFb SMAD3 inh -4%, TDP1 cell CPT 2.6µM*, HepG2 tox -7% and TDP1 cell noCPT inconclusive.
For Cc1ccc2sc(-c3ccc(NC(=O)c4cc(-n5cnnc5)ccc4Cl)cc3)nc2c1 the results were HT1080-NT tox -2%, TGFb SMAD3 inh 31%, TDP1 cell CPT 13µM*, HepG2 tox -6%, HT1080 IDH1KD tx 9% and TDP1 cell noCPT 9.2µM*.
For CCOC(=O)c1cnc2ccc(OCC)cc2c1N(C)Cc1ccccc1 the results were HT1080-NT tox inconclusive, TGFb SMAD3 inh inconclusive, TDP1 cell CPT inconclusive, HepG2 tox -36%, HT1080 IDH1KD tx inconclusive and TDP1 cell noCPT 23µM*.
Screening CC(=O)Nc1ccc(NC(=O)C(c2ccccc2)c2ccccc2)cc1 returned HT1080-NT tox -2%, TGFb SMAD3 inh 8%, TDP1 cell CPT 2%, HepG2 tox -1%, HT1080 IDH1KD tx 0% and TDP1 cell noCPT 8%.
